# From PubChem BioAssay
# The source made the active and inactive calls.
# What was measured:
# [1] = small molecules captured by biotinylated probe aFSTL3 – biochemical, small-molecule microarray, fluorescence 635/667, stem cell growth factor project, primary screen (AID 1064); conditions: higher = more signal;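 further: measures binding of the biotinylated anti-FSTL3 antibody to printed compounds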
# [2] = binders from COS7 lysate, DM2A8 probe, primary screen, torsin A project, cell lysate, small-molecule microarray, fluorescence 635/667 (AID 1065); conditions: higher = more signal, COS7 lysate expressing mutant human TOR1A
# [3] = small molecules captured by biotinylated probe aFGF2 – biochemical, small-molecule microarray, fluorescence 635/667, stem cell growth factor project, primary screen (AID 1067); conditions: higher = more signal;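 further: measures binding of biotinylated aFGF2 protein to printed compounds on slides; z-score merges feature fluorescence and signal-to-noise across triplicate slides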
# [4] = small molecules captured by biotinylated probe aFGF10 – biochemical, small-molecule microarray, fluorescence 635/667, stem cell growth factor project, primary screen (AID 1071); conditions: higher = more signal;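 further: score merges 667 nm spot intensity and signal to noise from triplicate slides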
# [5] = target: Neurogenic locus notch homolog protein 2 (Homo sapiens) (UniProt Q04721); test: small molecules binding Notch2 protein – biochemical, small-molecule microarray, 635 nm fluorescence, stem cell growth factors, primary screen (AID 1073); conditions: higher = more signal
# Sequence of Neurogenic locus notch homolog protein 2 (Homo sapiens) (Q04721 whole entry, looked up, canonical isoform): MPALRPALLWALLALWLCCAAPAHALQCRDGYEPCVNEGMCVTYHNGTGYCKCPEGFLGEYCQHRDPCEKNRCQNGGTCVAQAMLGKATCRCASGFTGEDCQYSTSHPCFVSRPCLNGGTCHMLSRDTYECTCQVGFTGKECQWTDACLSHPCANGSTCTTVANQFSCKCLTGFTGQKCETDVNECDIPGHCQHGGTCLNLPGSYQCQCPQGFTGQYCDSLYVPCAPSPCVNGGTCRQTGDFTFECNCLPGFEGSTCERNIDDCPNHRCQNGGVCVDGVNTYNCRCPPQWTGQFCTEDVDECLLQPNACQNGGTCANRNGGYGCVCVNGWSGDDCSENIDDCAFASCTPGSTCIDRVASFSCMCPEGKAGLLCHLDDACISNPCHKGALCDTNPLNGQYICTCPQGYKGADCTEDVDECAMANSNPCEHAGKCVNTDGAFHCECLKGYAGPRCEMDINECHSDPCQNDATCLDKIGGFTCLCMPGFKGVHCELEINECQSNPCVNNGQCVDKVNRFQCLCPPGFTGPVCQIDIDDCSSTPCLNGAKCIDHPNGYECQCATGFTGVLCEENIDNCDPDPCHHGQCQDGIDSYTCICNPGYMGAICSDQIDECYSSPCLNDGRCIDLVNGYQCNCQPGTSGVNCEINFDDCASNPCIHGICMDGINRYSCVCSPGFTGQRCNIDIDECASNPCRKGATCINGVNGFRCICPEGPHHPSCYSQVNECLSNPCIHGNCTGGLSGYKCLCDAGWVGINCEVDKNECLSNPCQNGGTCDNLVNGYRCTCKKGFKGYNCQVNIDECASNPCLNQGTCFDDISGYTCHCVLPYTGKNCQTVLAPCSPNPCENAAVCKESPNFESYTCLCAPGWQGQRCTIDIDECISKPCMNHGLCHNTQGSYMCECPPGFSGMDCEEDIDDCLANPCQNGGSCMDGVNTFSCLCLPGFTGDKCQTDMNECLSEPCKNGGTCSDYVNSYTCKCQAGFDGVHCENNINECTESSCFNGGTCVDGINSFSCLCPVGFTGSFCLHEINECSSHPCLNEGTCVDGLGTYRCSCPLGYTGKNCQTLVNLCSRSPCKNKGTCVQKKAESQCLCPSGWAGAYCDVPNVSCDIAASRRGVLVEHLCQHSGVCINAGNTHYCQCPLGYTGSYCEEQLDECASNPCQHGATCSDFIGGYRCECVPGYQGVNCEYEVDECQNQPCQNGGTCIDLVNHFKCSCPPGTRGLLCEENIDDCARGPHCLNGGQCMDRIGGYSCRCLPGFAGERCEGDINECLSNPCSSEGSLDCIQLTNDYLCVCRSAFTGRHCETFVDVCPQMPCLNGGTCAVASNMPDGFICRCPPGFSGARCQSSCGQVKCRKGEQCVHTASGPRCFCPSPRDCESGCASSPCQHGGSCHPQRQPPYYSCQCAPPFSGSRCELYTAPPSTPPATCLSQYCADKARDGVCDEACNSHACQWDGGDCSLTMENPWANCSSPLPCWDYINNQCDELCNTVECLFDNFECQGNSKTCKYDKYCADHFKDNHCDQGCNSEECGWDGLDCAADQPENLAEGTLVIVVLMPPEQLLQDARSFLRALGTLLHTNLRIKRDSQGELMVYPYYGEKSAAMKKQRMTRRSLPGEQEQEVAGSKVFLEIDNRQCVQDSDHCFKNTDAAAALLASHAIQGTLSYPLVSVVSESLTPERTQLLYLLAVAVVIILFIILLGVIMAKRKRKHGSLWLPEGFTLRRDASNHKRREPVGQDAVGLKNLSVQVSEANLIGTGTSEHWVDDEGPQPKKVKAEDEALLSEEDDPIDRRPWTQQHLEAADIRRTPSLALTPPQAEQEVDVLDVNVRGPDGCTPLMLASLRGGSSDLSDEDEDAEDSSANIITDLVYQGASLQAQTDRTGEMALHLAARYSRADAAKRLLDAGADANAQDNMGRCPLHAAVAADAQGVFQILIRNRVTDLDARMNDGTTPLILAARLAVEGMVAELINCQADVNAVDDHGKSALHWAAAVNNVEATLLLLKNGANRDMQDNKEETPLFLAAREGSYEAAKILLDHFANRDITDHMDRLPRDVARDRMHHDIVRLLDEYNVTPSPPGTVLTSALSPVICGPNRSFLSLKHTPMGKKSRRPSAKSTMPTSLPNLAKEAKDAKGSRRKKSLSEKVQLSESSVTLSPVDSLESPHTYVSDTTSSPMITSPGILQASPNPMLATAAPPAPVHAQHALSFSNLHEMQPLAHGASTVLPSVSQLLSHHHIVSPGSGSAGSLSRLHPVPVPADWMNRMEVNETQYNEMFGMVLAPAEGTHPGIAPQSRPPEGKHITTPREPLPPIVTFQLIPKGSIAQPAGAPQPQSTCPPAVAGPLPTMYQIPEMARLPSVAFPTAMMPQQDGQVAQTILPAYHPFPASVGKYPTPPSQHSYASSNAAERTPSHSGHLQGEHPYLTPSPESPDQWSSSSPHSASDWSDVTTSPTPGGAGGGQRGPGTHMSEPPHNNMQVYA
# [6] = target: Pro-neuregulin-1, membrane-bound isoform (Homo sapiens) (UniProt Q02297); test: small molecules binding neuregulin-1 protein – biochemical, small-molecule microarray, fluorescence 635/667, psychiatric disease protein project, primary screen (AID 1075); conditions: NRG1 binding, 635 nm fluorescence, higher = more signal;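 further: score combines 667 nm spot fluorescence with signal to noise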
# Sequence of Pro-neuregulin-1, membrane-bound isoform (Homo sapiens) (Q02297 whole entry, looked up, the tested form may be a part, canonical isoform): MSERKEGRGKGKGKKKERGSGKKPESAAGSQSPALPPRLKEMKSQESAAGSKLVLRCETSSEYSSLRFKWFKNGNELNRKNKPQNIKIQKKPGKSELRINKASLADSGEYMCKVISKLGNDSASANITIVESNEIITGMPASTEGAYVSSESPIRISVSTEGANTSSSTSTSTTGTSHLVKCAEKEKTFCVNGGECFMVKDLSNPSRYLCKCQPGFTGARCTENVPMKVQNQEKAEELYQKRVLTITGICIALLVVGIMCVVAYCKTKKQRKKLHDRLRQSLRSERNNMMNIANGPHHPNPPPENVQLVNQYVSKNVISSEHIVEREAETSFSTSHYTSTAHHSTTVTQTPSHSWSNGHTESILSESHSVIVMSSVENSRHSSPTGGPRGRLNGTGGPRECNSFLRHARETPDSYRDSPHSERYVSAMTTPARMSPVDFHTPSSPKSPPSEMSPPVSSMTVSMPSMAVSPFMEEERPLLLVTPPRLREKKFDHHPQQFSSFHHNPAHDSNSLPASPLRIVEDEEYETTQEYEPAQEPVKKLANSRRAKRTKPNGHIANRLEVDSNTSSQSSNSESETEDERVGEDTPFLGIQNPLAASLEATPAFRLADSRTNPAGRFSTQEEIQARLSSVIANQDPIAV
# [7] = system: Neuregulin-1 EGF-like domain; test: small molecules binding NRG1 EGF domain – biochemical, small-molecule microarray, 635 nm fluorescence, primary screen (AID 1081); conditions: higher = more signal;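 further: binding of the protein to compounds printed on small-molecule microarray slides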
# [8] = FRG1 expression reporter modulators in myotubes – cell-based, C2C12 myotubes, firefly/Renilla luciferase, luminescence, FRG1 inhibition for FSHD, primary screen (AID 1084); conditions: FRG1 promoter luciferase, higher = more signal, called active from +8 up or from −8 down
# [9] = small molecules captured by biotinylated probe aFST – biochemical, small-molecule microarray, fluorescence 635/667, stem cell growth factor project, primary screen (AID 1086); conditions: higher = more signal;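 further: score merges 667 nm fluorescence with signal-to-noise of each printed compound spot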
# [10] = binders of probe aHhip on microarray, primary screen, stem cell growth factor project, biochemical, small-molecule microarray, fluorescence 635/667 (AID 1087); conditions: higher = more signal;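 further: score merges spot fluorescence at 667nm with spot signal to noise ratio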
Compound,composite z-score [1],composite z-score [2],composite z-score [3],composite z-score [4],composite z-score [5],composite z-score [6],composite z-score [7],z-score [8],composite z-score [9],composite z-score [10]
CCN1C(=O)[C@H]2[C@H]3[C@H](O)[C@H](O)CC(=NOCC(C)C)[C@H]3CC[C@H]2C1=O,-0.801,0.328,-0.0977,0.329,0.351,-0.139,0.124,0.268 (inactive),0.101,-0.079
Cc1ccc(S(=O)(=O)N[C@@H]2COC(=O)CC=C[C@@H](C)[C@H](NS(=O)(=O)c3ccc(C)cc3)COC(=O)[C@H](C)NC(=O)CC=C[C@H]2C)cc1,0.166,0.264,-0.11,-0.0539,-1.12,-0.921,-0.744,-0.138 (inactive),-0.18,-0.216
CCN1C(=O)[C@H]2[C@H]3[C@H](O)[C@H](O)CC(=NOCC=C(C)CCC=C(C)C)[C@@H]3CC[C@H]2C1=O,-0.524,1.36,-0.146,0.483,0.2,-0.0702,0.91,0.256 (inactive),0.774,-0.0994
COC(=O)[C@H](CCSC)NC(=O)CC=C[C@@H](C)CO,-0.738,2.66,-0.123,0.708,0.175,-0.399,0.818,-0.202 (inactive),0.325,0.484
COC(=O)CC=C[C@@H](C)[C@@H](C=NOC(C)CN1CCCc2nc(C)c(C)cc21)NS(=O)(=O)c1ccc(C)cc1 (stereo not given in full),-0.0882,0.296,-0.0202,0.469,0.699,0.257,0.665,0.562 (inactive),0.316,0.809
COC(=O)CC=C[C@@H](C)[C@@H](C=NOC[C@@H](C)[C@H](OCc1ccccc1)C(C)C)NS(=O)(=O)c1ccc(C)cc1,-0.433,0.142,-0.0633,-0.0494,-0.801,-0.267,-0.332,0.539 (inactive),-0.0646,-0.0003
COc1ccc(COC(=O)NN=C2C[C@@H](O)[C@@H](O)[C@@H]3[C@@H]4C(=O)N(c5cccc(Oc6ccccc6)c5)C(=O)[C@@H]4CC[C@H]23)cc1,0.937,-0.379,-0.138,0.0478,-0.311,0.783,-0.317,0.632 (inactive),0.85,-0.0994
COC(=O)[C@H](C)NC(=O)CCC1CC(OC(=O)NCc2cccc3ccccc23)CC2(CCCC(COC(=O)NCCc3ccccc3OC)O2)O1 (stereo not given in full),-0.629,0.0902,-0.076,0.612,1.24,1.15,1.21,2.21 (inactive),0.573,0.24
CC(C)(C)N1C(=O)[C@H]2[C@H]3[C@H](O)[C@H](O)CC(=NNC(=O)OCc4ccccc4)[C@H]3CC[C@H]2C1=O,-0.642,0.0714,-0.0684,0.559,0.389,0.26,0.748,-0.0034 (inactive),-0.0777,-0.169
CC(=O)OC[C@H]1O[C@H](CC=NO[C@@H](C)c2cn([C@H](CO)Cc3ccccc3)nn2)C=C[C@@H]1OC(C)=O,-0.513,0.386,-0.104,0.649,0.804,1.24,0.732,0.386 (inactive),0.275,0.225
COC(=O)[C@H](C)NC(=O)CCC1CC(OC(=O)NCc2ccc3c(c2)OCO3)CC2(CCCC(COC(=O)NCc3ccccc3)O2)O1 (stereo not given in full),-0.344,0.0374,0.0025,0.721,0.748,0.52,0.877,-0.156 (inactive),0.0613,-0.212
C[C@@H]1CC[C@@H](C(=O)O)N[C@H]1c1cccc(N2CCOCC2)c1,-0.406,0.179,-0.0428,0.268,0.887,0.0719,0.251,-1.79 (inactive),0.253,-0.134
O=C1[C@H]2[C@H]3[C@H](O)[C@H](O)CC(=NOCc4ccccc4)[C@@H]3CC[C@H]2C(=O)N1c1cccc(Oc2ccccc2)c1,-0.556,0.101,-0.0579,0.554,0.359,1.48,0.988,-0.441 (inactive),0.529,0.141
C#CCCCON=C1C[C@@H](O)[C@@H](O)[C@@H]2[C@@H]3C(=O)N(C[C@@H]4CCCO4)C(=O)[C@@H]3CC[C@@H]12,-0.499,0.153,-0.0909,0.691,0.922,0.404,0.275,0.737 (inactive),-0.0371,0.0373
COC(=O)[C@H](Cc1ccccc1)NC(=O)[C@@H](C)CO,0.503,0.482,-0.0105,0.417,0.458,-0.35,0.867,0.313 (inactive),0.53,-0.0672
COc1ccc(OC[C@@H](CO)OC)cc1,-0.306,0.415,-0.0512,0.3,0.0354,-0.156,-0.0824,0.759 (inactive),0.0746,-0.0994
CON(C)C(=O)c1nnc2c(n1)[nH]c1ccccc12,-0.262,0.668,-0.165,0.494,0.448,0.0309,0.823,168 (active),-0.128,-0.323
COc1ccc(O[C@H]2C=C[C@@H](c3ccccc3)O[C@@H]2COC(=O)NCc2cccc3ccccc23)cc1,-0.0348,-0.0761,-0.107,0.0599,-0.096,-0.027,0.0452,-0.97 (inactive),-0.116,-0.294
CC(CCC(=O)OC[C@H]1O[C@H](C#Cc2ccccc2)C=C[C@@H]1Oc1ccc(C)cc1)=NOC(C)CN1CCCc2nc(C)c(C)cc21 (stereo not given in full),-0.293,0.0877,-0.0783,0.413,0.869,0.617,0.684,0.517 (inactive),0.69,-0.0319
CC(CCC(=O)OC[C@H]1O[C@H](C#Cc2ccccc2)C=C[C@@H]1Oc1ccc(C)cc1)=NOC[C@@H](C)[C@H](OCc1ccccc1)C(C)C,-0.205,-0.0926,-0.121,-0.122,-0.67,-1.01,-1.05,-0.234 (inactive),-0.114,-0.175
